Reference: PubChem BioAssay AID743279 (National Center for Advancing Translational Sciences (NCATS), 2014)
Hit rate of the full screen: of about 360,000 compounds, about 17,000 (4.7%) were called active. Another 5% or so got no clear call; they are omitted. No stated cut-off is given here; in the data, active means activity change below about -50%; inconclusive means mostly about -30% to -49%; inactive means weaker than that. For the sample, actives were picked, then their nearest neighbours and some compounds at random.

Experiment: qHTS for Inhibitors of Inflammasome Signaling: IL-1-beta AlphaLISA Primary Screen
Details: THP-1 LPS/ATP IL-1B secretion, 16 h; at 57.5 µM, stronger effect = lower value
Summary of the method: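 Secreted IL-1B measured by AlphaLISA bead assay after 16 h compound exposure of THP-1 cells; compounds (final up to 57.5 uM) added 1 h before LPS (250 ng/mL) and ATP (1.25 mM) stimulation; lower signal means less secretion.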
On the % scale 0 is the no-effect control and ±100 the full control effect.

Activity change, inactive:
CCCc1cc(=S)n2c([nH]c3ccccc32)c1C#N -9.7%
CC1(C(=O)NS(=O)(=O)Cc2cccc(Cl)c2)CCN1C(=O)Cc1ccc(Cl)cc1Cl (configuration not stated) -21.1%
CCc1ccc2c(c1)cc(CN(C(=S)Nc1ccccc1Cl)C1CC1)c1nnnn12 14.3%
COc1ccc(CCNC(=O)Nc2ccc3c(c2)c(=O)n(C)n3C)cc1OC -16.8%
COc1ccc(C(=O)ON=C2c3ccccc3-c3ccccc32)cc1OC 0%
CSCCC(=O)N1CCCC(CNC(=O)c2ccccc2Cl)C1 (configuration not stated) 27.1%
C[C@@H]1CN([C@@H](C)CO)S(=O)(=O)c2ccc(-c3ccc(C(=O)N(C)C)cc3)cc2O[C@@H]1CN(C)Cc1ccccc1C(=O)O 23.1%
O=C(NCc1cccnc1)c1cc(C2CCCN(C(=O)CCCc3ccccc3)C2)on1 (configuration not stated) 24.4%
CCCCC(=O)N1CC2(C)CN(C(=O)CCCC)CC(C)(C1)C2=O 14%
O=C(NCc1ccccn1)Nc1ccc(Cl)cc1 -6.13%
CC(=O)NCc1ccc(-c2csc(NC(=O)CCCc3nc4ccccc4c(=O)[nH]3)n2)cc1 -3.36%
CC1(C)COC(c2cccn2Cc2ccccc2Cl)=N1 1.85%
O=C(CCc1nc2ccccc2c(=O)[nH]1)OCC(=O)c1cccc(Cl)c1 0%
c1ccc(C(=NNc2nc3ccccc3s2)c2ccccn2)cc1 -21.7%
CC(=O)NCC(=O)N1CCCC(C(=O)c2ccc3c4c(cccc24)CC3)C1 (configuration not stated) -13.3%
CCCCCc1c(C)nc(N2CCN(Cc3ccc4c(c3)OCO4)CC2)[nH]c1=O -0.641%
Cc1nc(-c2ccc(F)cc2)c(CC(=O)N2CCN(S(=O)(=O)c3ccc(F)cc3)CC2)s1 -7.47%
C=CCn1c2c(c3ccccc31)CCC2 0%
CC(C)=CCc1ccc(O)c(=O)cc1C(C)C 1.89%
CCOc1ccc(NC(=O)CN(C)C(=O)CSc2ccccc2)cc1OCC 5.24%
O=C(NN=Cc1ccc([N+](=O)[O-])cc1)C1CC1 -3.03%
CCN(CC)CCOC(=O)c1ccc(NC(=O)CNC(=O)c2ccccc2)cc1 7.44%
CC(=O)COc1ccc2c(-c3ccccc3)cc(=O)oc2c1 -27.2%
Cc1cc(=O)oc2c3c(cc(OCC(=O)NCCC(=O)N[C@@H](C)C(=O)O)c12)OC(C)(C)CC3 -0.546%
O=c1c2c(-c3ccccc3)ccnc2[nH]n1-c1ccccc1 -16.4%
CSc1ncc(Cl)c(C(=O)Nc2cc(C)ccc2C)n1 25.6%
O=C(CNc1ccccc1N1CCCC1=O)Nc1cc(Cl)ccc1-n1cncn1 -19.4%
C[C@H]1Cn2cnc(C(=O)N[C@H](C)c3ccccc3)c2C(=O)N1 56.9%
CCCNC(=O)C1(C)CCN(Cc2csc(-c3ccc(Cl)cc3)n2)C1 (configuration not stated) -26.3%
CCCCCNC(=O)C1C(=O)Nc2ccccc2C(=O)N1C(C)(C)C (configuration not stated) 6.47%
COc1cc2ccc(C(C)=O)c(O)c2cc1OC -10.2%
CN(NC(=O)c1ccccc1F)c1nc(C(F)(F)F)nc2ccccc12 94.2%
CCN(CC)S(=O)(=O)c1ccc(NC(=O)c2cnc(C)cn2)cc1 57%
COc1ccccc1CC1(C)C(=O)Nc2ccc(OC(F)(F)F)cc21 (configuration not stated) 4.75%
CC12CCCCC1=CC(=O)CC2 (configuration not stated) 13.3%
CCOc1cc(-c2nc3cc(C)ccn3c2NCC2CCCO2)ccc1O (configuration not stated) 2.58%
Cc1cc(C(=O)N2CCCC2(C)C(=O)O)c(C)o1 (configuration not stated) -11.9%
COc1cc(OC)cc(-c2nc3ccccc3c(=O)n2NC(=O)c2cccnc2Cl)c1 -0.823%
O=P(c1ccc2c(c1)OCCO2)(N1CCOCC1)N1CCOCC1 8.69%
Cn1c(=O)c2c(ncn2CCc2ccccc2)n(C)c1=O 26.6%
Cc1ccc2nc(-c3cccnc3)c(NC3CCCC3)n2c1 -1.15%
CCC(=O)c1ccc(OCC(O)CN2CCN(c3cccc(C(F)(F)F)c3)CC2)cc1 (configuration not stated) -11.4%
CC1Cc2[nH][nH]c(=O)c2C(C2CCCC2)O1 (configuration not stated) 16.7%
COc1cccc(CNS(=O)(=O)c2ccc3c(c2)CC(C)N3C(C)=O)c1 (configuration not stated) 4.38%
CN(C)S(=O)(=O)Oc1ccccc1C(=O)Nc1ccccc1Cl 3.38%
Cc1cccc(C)c1NC(=O)C(c1cccc(F)c1)N1CCN(C)CC1 (configuration not stated) -18.5%
CC1CCN(C(=O)COC(=O)CCC(=O)c2cccs2)CC1 5.83%
CCOC(=O)N1CCC(NC(=O)Cn2cc3c(n2)CCCCC3)CC1 2.25%
NC(=O)C1(Nc2ccc([N+](=O)[O-])cc2)CCCC1 -4.02%
CC(C)(C)C(=O)CN1C2=NCCN2c2ccccc21 0%
O=C1N=C(N2CCOCC2)S/C1=C\C=C/c1ccccc1 -18%
CCc1ccc(C(=O)N2CCN(S(=O)(=O)c3sc(C(=O)O)c(C)c3C(=O)O)CC2)cc1 20.6%
O=C(Nc1ccc(Cl)cn1)c1ccccc1-c1ccccc1 7.39%
COc1cc2c(cc1OC)CN(C(C)C(=O)Nc1cccc(S(=O)(=O)N3CCOCC3)c1)CC2 (configuration not stated) -4.78%
CS(=O)(=O)N1CCCC(C(=O)Nc2ccccc2C(F)(F)F)C1 (configuration not stated) 8.14%
CC(=O)NC(NC(=S)Nc1c(C)n(C)n(-c2ccccc2)c1=O)C(Cl)(Cl)Cl (configuration not stated) 0%
CSCC[C@H](NC(=O)NCCc1ccc(F)cc1)C(=O)O 3.5%
O=C(CSc1nc2cccc(F)c2c(=O)n1-c1ccccc1)Nc1ccc2c(c1)CCC2 0%
CCCNC(=O)C1(C)CCCN(C(=O)c2cccc(OC(C)=O)c2C)C1 (configuration not stated) 1.04%
CN1CCN(C(=O)c2ccc(NC(=O)c3ccc(Br)o3)cc2)CC1 4.78%
COc1ccc(C(=O)/C=C/Nc2ccccn2)cc1 -1.59%
Cc1ccc2c(c1)C(c1ccccc1)N(C(=O)c1ccc(F)cc1)CC(=O)N2 (configuration not stated) 22.3%
COc1ccc(C(C(=O)Nc2c(C)cccc2C)N2CCN(c3ccc(C)cc3)CC2)cc1 (configuration not stated) -9.64%
CCCNC(=O)C1(C)CCN(C(=O)c2ccc(F)cc2Cl)C1 (configuration not stated) 16.4%
Cc1cc(N2CCCC2)ccc1NC(=O)COc1ccc(Cl)cc1 2.28%
CC1(C(=O)NCc2ccccc2)CN(S(C)(=O)=O)CC(=O)N1CC(F)(F)F (configuration not stated) 30.7%
COc1ccc(C(=O)COC(=O)c2nn(C)c(=O)c3ccccc23)c(OC)c1 -0.449%
CCOc1ccc(S(=O)(=O)Nc2nccs2)cc1 -1.81%
CC(C)[C@@H](C(=O)OCC(=O)c1ccc2c(c1)NC(=O)CO2)N1C(=O)c2ccccc2C1=O 25.8%

Activity change, active:
O=C(NC(Cc1c[nH]c2ccccc12)C(=O)N/N=C/c1ccc(Br)cc1)c1cccs1 (configuration not stated) -61.1%
CC(Nc1nc(C(F)(F)F)nc2ccccc12)c1cccs1 (configuration not stated) -63.4%
COc1ccc(-c2ccc(CNCCCN3CCOCC3)o2)cc1Cl -66%
CC(=O)Nc1ccc(Nc2c3ccccc3nc3ccccc23)cc1 -98.2%
COc1ccccc1N1CCN(/N=C\C(Br)=C\c2ccccc2)CC1 -66.9%
CN1CCN(c2ccc(NC(=O)c3ccc4c(c3)OCCO4)cc2Cl)CC1 -72.6%
COCOCCn1cc(CN2CCS(=O)(=O)N(Cc3ccc(-c4ccc(OC)cc4)cc3)C(CC(C)C)C2=O)nn1 (configuration not stated) -56.9%
Cc1nnc(SCC(=O)N2c3ccccc3C(C)(c3ccc(Cl)cc3)CC2(C)C)s1 (configuration not stated) -71.6%
COC(=O)C(NC(=O)c1ccc(OC)cc1)(Nc1ncc(S(=O)(=O)c2ccc([N+](=O)[O-])cc2)s1)C(F)(F)F (configuration not stated) -99.1%
CCOc1ccc(N(C(=O)c2snc(C(N)=O)c2N)C(C(=O)NCC2CCCO2)c2c[nH]c3ccccc23)cc1 (configuration not stated) -52.3%
C#CCOCCOCCOCCNc1nc(N2CCN(C(=O)CCCCCCCCCCNC(=O)Cn3cc(CCCCCN)nn3)CC2)nc(N2CCN(C(=O)CCCCCCCCCCNC(=O)[C@H](CO)n3cc(CCCSC)nn3)CC2)n1 -72.1%
CCn1cc(CN2CCC(C(=O)Nc3cccc(-c4cccc(Cl)c4)c3)CC2)cn1 -79.5%
NC(=O)COC(=O)/C=C/c1ccc2ccccc2n1 -101%
CCOC(=O)c1c(C)[nH]c2c1-c1ccccc1C(=O)C2=O -53.9%
O=C1N=C(N2CCc3ccccc3C2)S/C1=C\c1ccc(O)cc1 -63.2%
Cc1nn(-c2ncccn2)c2c1C(=O)CC(C)(C)C2Br (configuration not stated) -64.8%
CCN(CC)S(=O)(=O)c1ccc(N2CCN(C)CC2)c(NC(=O)Nc2ccccc2F)c1 -72.3%
CCN(CC)CCn1c2c(c(SCC(=O)Nc3nc4ccccc4s3)nc1=O)CCCC2 -96.2%
